dFosB activator: activators of mouse delta FosB homodimer. AID 493131. activation, % at 25 µM. purified delta FosB, TAMRA-CDK5 oligo fluorescence polarization; percent of positive-control signal above neutral wells. P13346. hit rate 0.99% among 340,000;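 active = mean activation above about 17%, with every replicate also reaching it, limit read from the data, passing the limit was not always enough; inconclusive = only one of the two conditions met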
DENV2 CPE rescue: protects cells from dengue virus 2 cytopathic effect; DENV2-infected cells, cytopathic effect rescue, plate reader; CPE inhibition, % at 9.99 µM; AID 651640; hit rate 1.7% among 350,000; in the data active = CPE inhibition above about 20%, passing the limit was not always enough; inconclusive = no clear call, values can overlap the other calls; tested in BHK-21 cells;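 also: 0% = median of neutral control wells and 100% = median of positive control wells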
GSIS activator: primary screen for activators of insulin secretion dependent on glucose, INS-1E cells, GLuc reporter luminescence; hit rate 0.61% among 370,000; activation, % at 16.6 µM; INS-1E GLuc reporter insulin secretion, 2-3 h;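 active = lowest replicate activation of at least 40%, so every replicate reaches that level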;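 also: 0% = median of neutral control wells and 100% = median of IBMX positive control wells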
AF4-AF9 inh: blocks AF4 peptide binding to human AF9 | hit rate 0.47% among 350,000 | inhibition, % at 10 µM | AlphaScreen, biotin-AF4 peptide binding to FLAG-AF9 | AID 651704;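 active = every replicate reaching a set inhibition limit, whatever the replicate mean, cut at about 25% in these data; inconclusive = mean inhibition reaches that limit but some replicates miss it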;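 also: 0% = plate neutral control median and 100% = total signal loss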
RAD52 inh: inhibitors of human RAD52 DNA annealing; AID 651710; inhibition, % at 18.7 µM; recombinant RAD52 DNA annealing, FRET fluorescence; hit rate 0.46% among 360,000;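 active = every replicate showing at least 50% inhibition; inconclusive = mean inhibition at least 50% but not in every replicate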
RAD54 inh: inhibitors of human RAD54 branch migration | AID 602329 | RAD54 Holliday junction branch migration, FAM/BHQ fluorescence | inhibition, % at 10.4 µM | hit rate 0.14% among 360,000;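 active = mean normalized replicate activity at least 40 and at least half of replicates scoring 40 or more; inconclusive = only one of the two criteria met; inactive = mean below 40 and under half of replicates reaching 40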;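 also: 0% = median of neutral control wells and 100% = median of positive control wells; inhibitors cause a drop in the FAM fluorescence signal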
Target sequence (Q92698 whole entry, looked up): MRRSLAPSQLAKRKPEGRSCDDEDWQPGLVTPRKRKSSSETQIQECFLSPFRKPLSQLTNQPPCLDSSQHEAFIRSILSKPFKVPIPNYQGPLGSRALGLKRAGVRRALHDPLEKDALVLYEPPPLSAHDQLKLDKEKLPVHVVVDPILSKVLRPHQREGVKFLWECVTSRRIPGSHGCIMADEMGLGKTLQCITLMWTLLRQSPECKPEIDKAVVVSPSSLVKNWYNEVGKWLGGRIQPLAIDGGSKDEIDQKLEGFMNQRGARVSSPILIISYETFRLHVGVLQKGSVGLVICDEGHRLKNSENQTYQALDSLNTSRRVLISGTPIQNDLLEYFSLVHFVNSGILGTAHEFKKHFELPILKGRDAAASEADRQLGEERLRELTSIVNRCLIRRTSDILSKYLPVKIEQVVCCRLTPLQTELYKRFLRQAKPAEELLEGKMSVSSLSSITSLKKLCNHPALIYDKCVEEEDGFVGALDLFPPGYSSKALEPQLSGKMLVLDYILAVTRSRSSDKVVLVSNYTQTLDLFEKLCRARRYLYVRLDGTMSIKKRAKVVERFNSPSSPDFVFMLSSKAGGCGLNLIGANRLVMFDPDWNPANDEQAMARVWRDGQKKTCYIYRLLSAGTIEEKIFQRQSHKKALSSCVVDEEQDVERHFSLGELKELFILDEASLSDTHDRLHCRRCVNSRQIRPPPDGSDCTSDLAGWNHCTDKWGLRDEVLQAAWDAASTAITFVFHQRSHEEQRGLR
Active calls of the source: *; i = inactive; ? = inconclusive; · = no result shown; ! = not confirmed by another sample. Compounds with a hit are over-represented: about 3.1% of the library has one in this group of screens.

SMILES | dFosB activator | DENV2 CPE rescue | GSIS activator | AF4-AF9 inh | RAD52 inh | RAD54 inh
CC(C)c1cc(Br)c(NC(=O)Nc2cccnc2)c(Br)c1 | -2.2 | 10.8 | 114.5* | 0.0 | -9.2 | -5.3
COC(=O)[C@@H]1[C@@H](CO)[C@@H]2Cn3c(ccc(C4=CCCC4)c3=O)[C@H]1N2C(=O)CC1CC1 | · | 3.6 | -2.2 | -0.4 | -13.7 | -2.5
O=C(O)[C@@H]1[C@@H](CO)[C@@H]2Cn3c(ccc(C4=CCCCC4)c3=O)[C@H]1N2CCc1ccccc1 | · | · | 6.4 | -0.8 | · | ·
C[C@@H]1C(=O)O[C@H]2[C@H](O)[C@]34[C@@H]5OC(=O)[C@]3(OC3OC(=O)[C@H](O)C34[C@H](C(C)(C)C)[C@@H]5O)[C@@]12O (stereo partly specified) | 3.3 | 41.7* | · | -3.4 | -6.5 | 2.9
c1ccc2c(c1)[IH]c1ccccc1-2 | 32.8* | -4.8 | -30.7 | -11.7 | 47.1 | 51.9*
O=C1/C(=C/c2cccnc2)N2CCC1CC2 | -3.4 | 5.0 | 14.0 | 10.9 | -1.9 | ·
O=c1[nH]c(=S)n(-c2ccccc2)c(O)c1/C=N/N1CCCCC1c1cccnc1 (stereo unspecified) | 39.1* | 2.2 | -8.8 | -5.4 | -392.0 | -29.6
O=C1C(Cl)=CC(=Nc2ccc(O)cc2)C=C1Cl | -18.9 | 4.9 | 31.2 | 36.3* | -8.6 | 2.4
CCCN1[C@@H]2Cn3c(ccc(-c4cccc(OC)c4)c3=O)[C@H]1[C@@H](C(=O)OC)[C@@H]2CO | · | 9.2 | 9.8 | -18.1 | -19.2 | ·
FC(F)(F)CN1C[C@@H]2N[C@H](C1)C2c1ccc(Br)cc1 (stereo partly specified) | · | · | -14.9 | · | · | ·
COP(=O)(NC(=O)C(Cl)(Cl)Cl)OC | -5.0 | -4.1 | 10.9 | 27.5* | -10.9 | ·
N#Cc1ccc(CN2Cc3ccccc3-n3nncc3C2)cc1 | · | 109.1* | · | 0.7 | 4.3 | 5.2
CCOC(=O)[C@]12Cc3cc(OC)ccc3[C@H]1N(C1CCCCC1)C(=O)c1cc(OC)ccc12 | · | 5.0 | 325.1* | -21.8 | -15.0 | ·
CC(C)[N+](C)(CCC(C(N)=O)(c1ccccc1)c1ccccc1)C(C)C | -0.9 | -4.6 | 48.0* | 0.1 | -6.9 | 5.9
O=C1NC(=O)N(c2ccccc2F)C(=O)/C1=C/c1ccc(Sc2nc3ccccc3[nH]2)o1 | 26.7* | -9.1 | · | -7.5 | i | -43.9
O=C1C(=Cc2ccccc2)N2CCC1CC2 | -15.3 | 29.1* | -6.5 | -2.3 | 6.3 | 8.6
CC(=O)N1C[C@@H]2C(c3ccccc3)[C@H](C1)N2C (stereo partly specified) | · | · | -8.5 | · | · | ·
COC(=O)C1=C(c2c(C)noc2C)C[C@@H]2CC[C@H]1N2C(=O)N1CCC(C)CC1 | -11.3 | 51.2* | 33.7 | 0.5 | -10.7 | 0.8
Clc1ccc(COC(Cn2ccnc2)c2ccc(Cl)cc2Cl)c(Cl)c1 (stereo unspecified) | 0.7 | 2.8 | 48.5*! | 5.8 | 1.4 | -7.7
COC(=O)C1=C(c2ccc(OC(F)(F)F)cc2)C[C@@H]2CC[C@H]1N2C(=O)NCCOc1ccc(OC)cc1 | -15.0 | 26.0* | -12.1 | 1.3 | 1.8 | -14.5
Cc1cc(C)n(-c2ccc(NN=C(C#N)C#N)cc2)n1 | -15.2 | 31.2* | -18.1 | 2.3 | -7.2 | -4.5
O=C(Cc1ccncc1)N1CCCCN2[C@H](CO)[C@@H](c3ccc(C#CC4(O)CCCC4)cc3)[C@@H]2C1 | · | -8.2 | 3.1 | -3.1 | -1.9 | -1.5
CC(C)OP(=O)(OC(C)C)C(O)c1cccnc1 (stereo unspecified) | 4.3 | · | 3.7 | · | · | 1.5
Cc1nn(Cc2ccc(Cl)cc2Cl)c(Cl)c1C(=O)Nc1ccc(OC(F)F)cc1 | 12.3 | · | 70.6* | · | · | -4.8
CCC(=O)C(CCN1CCOCC1)(c1ccccc1)c1ccccc1 | 0.3 | 2.4 | -1.4 | -1.1 | 2.7 | ·
SMILES | dFosB activator | DENV2 CPE rescue | GSIS activator | AF4-AF9 inh | RAD52 inh | RAD54 inh
Cc1cccc2nc(-c3ccccc3)c(-c3ccc(CN4CCC(n5c(=O)[nH]c6cc(Cl)ccc65)CC4)cc3)nc12 | · | -4.6 | 41.9* | · | -17.9 | ·
NCCc1c[nH]c2ccccc12 | -4.9 | 62.6* | · | 1.5 | -11.9 | 2.9
COc1ccc(C(O)(c2cncnc2)C2CC2)cc1 (stereo unspecified) | · | -9.4 | · | -1.6 | 6.9 | ·
COC(=O)C1=C(c2ccc(OC(F)(F)F)cc2)C[C@@H]2CC[C@H]1N2C(=O)NC1CCCCC1 | -1.9 | 37.5* | -38.4 | 1.3 | 0.9 | -2.1
CC1CC(OC(=O)c2ccccc2)CC(C)N1C (stereo unspecified) | -1.7 | · | 4.7 | · | · | ·
COC(=O)[C@@H]1[C@@H](CO)[C@@H]2Cn3c(ccc(-c4ccccc4F)c3=O)[C@H]1N2C(=O)C1CC1 | · | 3.8 | 15.4 | -0.2 | -7.3 | 13.8
COC(=O)C1=C(c2ccc(OC(F)(F)F)cc2)C[C@@H]2CC[C@H]1N2C(=O)NCCNC(C)=O | -6.3 | -17.5 | 13.3 | -2.0 | -4.4 | 2.7
NCCc1ccccc1 | -0.9 | 43.2* | 1.6 | 0.6 | -7.6 | -6.6
Cc1ccccc1NC(=NCCCN1CC1)Nc1ccccc1C | -23.8 | -5.9 | · | 77.8* | -4.7 | ·
COC(=O)[C@H]1[C@H](CO)[C@H]2Cn3c(ccc(C4=CCCCC4)c3=O)[C@@H]1N2C(=O)Cc1ccccn1 | · | 7.5 | 10.8 | 3.9 | -1.7 | -2.8
C=CCSc1nc2c(c(-c3ccsc3)c1C#N)CN(C)CC2 | -5.1 | 5.1 | 45.6* | 5.0 | -31.8 | -2.5
CN1C2CCC1CC(OC(=O)c1ccc([N+](=O)[O-])cc1)C2 (stereo unspecified) | 5.3 | 65.9* | 8.3 | -1.2 | -6.1 | ·
CC=Cc1ccc2n(c1=O)C[C@@H]1[C@@H](CO)[C@H](C(=O)OC)[C@H]2N1C(=O)CC1CC1 (mixture of isomers) | · | · | 4.8 | 2.6 | -1.6 | -1.2
CCOC(=O)C1C(OC(=O)c2ccccc2)CC2CCC1N2C (stereo unspecified) | -7.9 | -7.6 | 41.2* | · | -8.4 | -7.0
COc1ccc(CC2c3cc(OC)c(OC)cc3CCN2C)cc1O (stereo unspecified) | 2.1 | 1.5 | 43.1* | -0.7 | -3.6 | -10.7
CC1CC2(O)c3nonc3CCC2N1O (stereo unspecified) | 9.1 | · | · | · | · | -3.4
CCCCN1C(=N)C(CC)(CC)C(=O)NC1=O | -7.2 | 23.6* | 2.7 | 4.9 | -9.1 | ·
FC(F)(F)CN1C[C@@H]2C(c3ccccc3)[C@H](C1)N2CC1CC1 (stereo partly specified) | · | · | 6.3 | · | · | ·
O=C1NC(=O)N(c2ccccc2)C(=O)/C1=C/c1ccc(Sc2ccccc2)o1 | -9.5 | · | · | · | · | ·
Cc1ccnc(NC(=O)CCCc2ccc(N(CCCl)CCCl)cc2)n1 | -1.2 | 3.3 | 7.8 | 25.7* | 30.5 | -11.4
COC(=O)C1=C(c2ccc(OC(F)(F)F)cc2)C[C@@H]2CC[C@H]1N2C(=O)NC1Cc2ccccc2C1 | -15.2 | -2.2 | -23.7 | -0.2 | -0.8 | 1.5
Fc1ccccc1CNCCc1c[nH]c2ccccc12 | -7.0 | 32.0* | 2.8 | 4.6 | 0.9 | 4.4
CCCN1[C@@H]2c3ccc(-c4ccccc4)c(=O)n3C[C@H]1[C@H](CO)[C@H]2C(=O)OC | · | 11.2 | 1.6 | -1.7 | 2.3 | -8.3
COC(=O)[C@H]1[C@H](CO)[C@H]2Cn3c(ccc(/C=C/c4ccccc4)c3=O)[C@@H]1N2CC1CCCC1 | · | 9.3 | -24.0 | -50.5 | 6.6 | 8.9

Assay outcomes from PubChem BioAssay.
